Here are results for 40 molecules from PubChem BioAssay (NCATS).

Each structure is given as a SMILES string. Records with an inconclusive call do not appear. A number with no mark means an inactive call. Activity calls are given as the source filed them. Calls follow the shape of the dose curve; as a rule, active = well fitted cell-killing curve with a large enough effect; inconclusive = small, poorly fitted or top-dose-only effect, or effect the other way; inactive = no such curve, though single readings can be large or run the other way.
Potency is read from the fitted curve at half-maximal effect.

This assay in a line: Quantitative High-Throughput drug screen in 47 multiple myeloma cell lines against the NCATS MIPE library collection: MMM1_PLB cell viability assay (AID 1918976). Also: nearly all actives have a fitted effect of over 35% in size. The settings on record: MMM1 myeloma cells viability, CellTiter-Glo, 48 h; series mostly up to 45.8 µM; viability (% of control): at the top concentration. An excerpt: PI: Beverly A. Mock Ph.D.
Laboratory of Cancer Biology and Genetics,
Center for Cancer Research, National Cancer Institute,
National Institute of Health, Bethesda, Maryland
Drug resistance and disease progression are common in multiple myeloma (MM) patients, underscoring the need for new therapeutic combinations. […] We hypothesized that effective combinations would reduce MYC expression and enhance p16 activity. […] These preclinical data identify potentially useful drug combinations for evaluation in drug-resistant MM and reveal potential mechanisms of combined drug sensitivity.
Described herein is the primary MIPE qHTS used to cherrypick compounds. Validated compounds were then further tested for potential synergistic activiy.
[1] Peat TJ, Gaikwad SM, Dubois W, Gyabaah-Kessie N, Zhang S, Gorjifard S, Phyo Z, Andres M, Hughitt VK, Simpson RM, Miller MA, Girvin AT, Taylor A, Williams D, D'Antonio N, Zhang Y, Rajagopalan A, Flietner E, Wilson K, Zhang X, Shinn P, Klumpp-Thomas C, McKnight C, Itkin Z, Chen L, Kazandijian D, Zhang J, Michalowski AM, Simmons JK, Keats J, Thomas CJ, Mock BA. Drug combinations identified by high-throughput screening promote cell cycle transition and upregulate Smad pathways in myeloma. Cancer Lett. 2023 Aug 1;568:216284. doi: 10.1016/j.canlet.2023.216284. Epub 2023 Jun 24. PMID: 37356470; PMCID: PMC10408729.
SEQUENCE No. (e.g., 1, 2, 3, etc.); […] (e.g., Cells, Incubation, Reagent, etc.); VALUE and DESCRIPTION.
1; Cells; 5 uL; white, solid bottom 1536-well Greiner assay plate.
2; Compounds; 23 nL; Kalypsis pin tool (Wako USA) equipped with a 1536-well pin head to transfer to the assay plates.
3; Incubation; 48 hours; 37C incubation.
4; Reagent;5uL; CellTiter Glo (Promega).
5; Detector; 425V; Luminescence; Viewlux PerkinElmer.
NOTES (numbers refer to Sequence numbers above)
1. The cell-based screening methods employed in this study were like those previously published. Briefly, the corresponding myeloma cell lines were screened in 1,536-well plates with 500 cells, 5-uL per well for inhibition of cell viability (assessed by measuring ATP levels with CellTiterGlo).
2. NCATS MIPE 4.0 library of approved and investigational drugs were added using the Kalypsis pin tool. Wells treated with DMSO only for 100% viability and media only for 0% viability were used as controls.
3. The assay plates were covered and incubated for 48 hours in a 37C, 5% CO2 incubator with controlled humidity.
4. After 48 hours, CellTilter-GloTM luminescent substrate mix (Promega) reagent was added to the assay plate and plates we incubated for 5 min at room temperature.
5. Signal was measured as median relative luminescence units on a ViewLux (PerkinElmer) multiplate reader.
[1] Heske CM, Davis MI, Baumgart JT, Wilson K, Gormally MV, Chen L, Zhang X, Ceribelli M, Duveau DY, Guha R, Ferrer M, Arnaldez FI, Ji J, Tran HL, Zhang Y, Mendoza A, Helman LJ, Thomas CJ. Matrix Screen Identifies Synergistic Combination of PARP Inhibitors and Nicotinamide Phosphoribosyltransferase (NAMPT) Inhibitors in Ewing Sarcoma. Clin Cancer Res. 2017 Dec 1;23(23):7301-7311. doi: 10.1158/1078-0432.CCR-17-1121. Epub 2017 Sep 12. PMID: 28899971; PMCID: PMC6636827.
With `Cc1nc(NC(=O)N2CCC[C@@H]2C(N)=O)sc1-c1csc(C(C)(C)C)n1`, the Potency was 0.935 µM (active). The same measure, in the same setting: with `CO[C@H]1/C=C\O[C@@]2(C)Oc3c(C)c(O)c4c(O)c(c(C=NN5CCN(C6CCCC6)CC5)c(O)c4c3C2=O)NC(=O)C(C)=CC=C[C@H](C)[C@H](O)[C@@H](C)[C@@H](O)[C@@H](C)[C@H](OC(C)=O)[C@H]1C` the figure was 5.26 µM (active); with `CC(C)CNc1ccnc(NCc2csc(-c3ccccc3)n2)n1`, 5.9 µM (active). Take `CCCCOCCOc1nc(-c2ccc(C(=O)O)c(F)c2)sc1C`: the “viability (% of control)” value is 102%.

For `CC1(C)[C@H]2CC[C@]3(C)[C@@H](C(=O)C=C4[C@@H]5C[C@@](C)(C(=O)O)CC[C@]5(C)CC[C@]43C)[C@@]2(C)CC[C@@H]1O`, the Potency was 3.72 µM (active). As to `Cc1cccc2c1CC[C@H](CN1CCC(c3c(Cl)cccc3Cl)CC1)C[C@@H]2O`, the Potency is 18.7 µM (active). Turning to `Cc1ccc2c(c1)C(=O)[C@]1(O)CCN(c3ccccc3)C1=N2`, the “viability (% of control)” value was 97.8%. With `Cc1cccc(Nc2nc(N[C@@H]3CCCC[C@H]3N)ncc2C(N)=O)c1`, the Potency was 20.9 µM (active).

For the molecule `C#C[C@]1(O)CC[C@H]2[C@H]3CCc4cc(OC)ccc4[C@H]3CC[C@@]21C`, the Potency is 18.7 µM (active). Same read-out and setting: as for `COc1cc2c(cc1OC)[C@@H]1Cc3ccc(OC)c(OC)c3CN1CC2`, the figure is 16.6 µM (active); as for `COc1ccc2ccc(=O)oc2c1CC=C(C)C`, 16.6 µM (active); as for `CC=C(C(=CC)c1ccc(O)cc1)c1ccc(O)cc1`, 16.6 µM (active). On the same count and under the same terms, with `Cc1ccc(C(=O)N(CCCN)[C@@H](c2oc3cc(Cl)ccc3c(=O)c2Cc2ccccc2)C(C)C)cc1` the figure was 23.5 µM (active); with `Cc1ccccc1C(=O)c1ccc(Nc2ccc(Br)cc2N)cc1Cl`, 16.6 µM (active). On the same count and under the same terms, as for `CN[C@@H]1[C@@H](O)[C@@H](O[C@@H]2[C@@H](O)[C@H](O[C@H]3O[C@H](CN)[C@@H](O)[C@H](O)[C@@H]3O)[C@@H](N)C[C@@H]2NC(=O)[C@@H](O)CN)OC[C@]1(C)O`, the figure is 5.26 µM (active); as for `CCCC1OC2C[C@@H]3[C@H]4CCC5=CC(=O)C=C[C@]5(C)[C@H]4C(O)C[C@]3(C)[C@]2(C(=O)CO)O1` (stereo not given in full), 0.0066 µM (active). For the molecule `O=C(CO)N1CCC(c2[nH]nc(-c3ccc(Cl)cc3)c2-c2ccncn2)CC1`, the Potency was 0.148 µM (active). Same read-out and setting: as for `CN1CCc2c(n(Cc3ccc(C(=O)NO)cc3)c3ccccc23)C1`, the figure is 14.8 µM (active); as for `CN(C)CC[C@H](CSc1ccccc1)Nc1ccc(S(=O)(=O)NC(=O)c2ccc(N3CCN(Cc4ccccc4-c4ccc(Cl)cc4)CC3)cc2)cc1[N+](=O)[O-]`, 0.526 µM (active). Same read-out and setting: as for `CN(C)S(=O)(=O)c1ccc2c(c1)C(=Cc1cc3c([nH]1)CCCC3)C(=O)N2`, the figure is 18.7 µM (active).

Regarding `COc1cc2nccc(Oc3ccc(NC(=O)Nc4ccc(F)cc4F)c(F)c3)c2cc1OC`, the Potency is 0.0935 µM (active). Same read-out and setting: with `CN[C@@H]1CN(c2ccc3c(=O)c(C(=O)O)cn(-c4nccs4)c3n2)C[C@@H]1OC` the figure was 8.12 µM (active).

For `O=C(Nc1cccc(Cl)c1)Nc1ncc(CCNc2ncnc3ccsc23)s1`, the Potency was 16.6 µM (active). Still for that read-out and setting: as for `CC[C@H](CC#N)OC(=O)N[C@@H](C)c1cccc(NC(=O)Nc2ccc(-c3cnco3)c(OC)c2)c1`, the figure is 20.9 µM (active); as for `COc1c(C)cnc(Cn2cnc3c(Cl)nc(N)nc32)c1C`, 0.935 µM (active).

Consider `Cc1ccc(S(=O)(=O)Nc2nc3ccccc3nc2Nc2ccc3nsnc3c2)cc1`, for which the Potency was 3.63 µM (active).

Take `Cc1nn(Cc2ccccc2Cl)c(C)c1CN(C)CC(O)COc1ccc(Cl)cc1` (stereo not given): the Potency was 18.7 µM (active).

Take `Cc1cc(NC(=O)Nc2ccc(N(C)C)cc2)c2cc(F)cc(F)c2n1`: the Potency is 20.9 µM (active). On to `CC(C)(OCc1nn(Cc2ccccc2)c2ccccc12)C(=O)O`, for which the “viability (% of control)” value is 138%. For the molecule `CNC(=O)c1cc(Oc2ccc(NC(=O)Nc3ccc(Cl)c(C(F)(F)F)c3)c(F)c2)ccn1`, the Potency was 8.33 µM (active).

Consider `COc1ccc(-c2oc3c(CC=C(C)C)c(O)cc(O)c3c(=O)c2O)cc1`, for which the Potency is 20.9 µM (active). On the same count and under the same terms, with `CCOC(=O)N1c2ccc(C(F)(F)F)cc2[C@@H](N(Cc2cc(C(F)(F)F)cc(C(F)(F)F)c2)C(=O)OC)C[C@H]1CC` the figure was 8.33 µM (active); with `CCC[C@H](Nc1nc(-c2ccc(NC(=O)NCC)c(OC)c2)ncc1C)c1cccnc1`, 0.0209 µM (active); with `c1ccc(-c2oc3ncnc(NC[C@@H]4CCCO4)c3c2-c2ccccc2)cc1`, 20.9 µM (active). On to `O=C(O)CCC=CCC[C@@H]1[C@H](N2CCCCC2)[C@@H](O)C[C@@H]1OCc1ccc(-c2ccccc2)cc1`, for which the “viability (% of control)” value was 128%. As for `O=C(c1ccc(C=Cc2n[nH]c3ccccc23)cc1)N1CCNCC1`, the Potency was 5.26 µM (active).

Regarding `Cc1cc(CS(=O)(=O)c2ccccc2)cc(OCc2ccc(CN3CCC[C@H]3CO)cc2)c1`, the Potency was 13.2 µM (active). The same measure, in the same setting: with `C[C@@H]1CC=CC=CC=CC=C[C@@H](O[C@@H]2O[C@H](C)[C@@H](O)[C@H](N)[C@H]2O)C[C@@H]2O[C@](O)(C[C@@H](O)C[C@@H]3O[C@@H]3C=CC(=O)O1)C[C@H](O)[C@@H]2C(=O)O` the figure was 23.5 µM (active). Same read-out and setting: with `COC(=O)Nc1ccc(-c2nc(N3CCOCC3)c3cnn(C4CCN(C(=O)OC)CC4)c3n2)cc1` the figure was 0.418 µM (active); with `C[C@H]1COC2=C1C(=O)C(=O)c1c2ccc2c1CCCC2(C)C`, 13.2 µM (active).
